The record followed here is PubChem BioAssay AID1851 (National Center for Advancing Translational Sciences (NCATS), 2009).

One may read the AC50 as the midpoint of the concentration-response curve, whichever way the signal moves.

Among all 16,000 compounds or so, about 5,700 (36%) were called active. Roughly 24% stayed inconclusive and do not appear here. The list shows a part of the results. Unmarked numbers belong to inactive results. Calls come from the whole dose curve; as a rule, active = well fitted curve in the direction sought with a large enough effect; inconclusive = small, poorly fitted or top-dose-only effect, or effect the other way; inactive = no such curve, though single readings can be large or run the other way.
% is set by controls: 0 for no effect and ±100 for the full control effect.

For this experiment, the target named is Cytochrome P450 1A2 (Homo sapiens) (UniProt P05177). Kind of experiment: Cytochrome panel assay with activity outcomes. The following applies: recombinant CYP, pro-luciferin dealkylation, luminescence, p450-cyp1a2; series mostly up to 57.1 µM; activity, negative = inhibition: at the top concentration.
Cytochrome P450 1A2 (Homo sapiens), sequence (P05177 whole entry, looked up): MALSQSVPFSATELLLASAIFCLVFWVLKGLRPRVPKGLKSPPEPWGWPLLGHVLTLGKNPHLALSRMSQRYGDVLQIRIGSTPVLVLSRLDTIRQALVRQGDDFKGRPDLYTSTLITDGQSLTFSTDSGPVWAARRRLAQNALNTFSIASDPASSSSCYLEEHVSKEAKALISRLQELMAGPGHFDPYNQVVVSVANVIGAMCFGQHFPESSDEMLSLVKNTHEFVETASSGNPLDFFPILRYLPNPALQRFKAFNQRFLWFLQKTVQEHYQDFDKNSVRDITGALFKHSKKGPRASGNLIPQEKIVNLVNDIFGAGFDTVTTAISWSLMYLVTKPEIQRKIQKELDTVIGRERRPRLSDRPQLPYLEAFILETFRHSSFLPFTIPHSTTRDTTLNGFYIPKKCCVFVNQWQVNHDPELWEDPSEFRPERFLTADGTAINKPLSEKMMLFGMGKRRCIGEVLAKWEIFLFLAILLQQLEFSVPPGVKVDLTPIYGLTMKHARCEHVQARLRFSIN
As for `CN(Cc1cc(C(C)(C)C)cc(Br)c1O)Cc1cc(C(C)(C)C)cc(Br)c1O`, the AC50 is 3.16 µM (active).

On to `COc1ccc2cc3[n+](cc2c1OC)CCc1cc2c(cc1-3)OCO2`, for which the AC50 is 5.01 µM (active).

`COC(=O)c1ccc(C(=O)OC)c(NC(=S)N2CCN(c3ccccc3)CC2)c1`: the AC50 is 4.47 µM (active).

Regarding `COc1ccc(C[N+](C)(C)N)cc1OC`, the activity, negative = inhibition was -11.5% [at 11.4 µM].

For `O=C(c1csnn1)N1CCC2(CCCN(c3ccc(-c4ccccc4)cc3)C2)CC1`, the “activity, negative = inhibition” value was -2.91%.

`C/C(=N\Nc1nnc(C)c(=O)[nH]1)C(=O)O`: the “activity, negative = inhibition” value is -3.43%.

With `COC(=O)c1ccccc1OCC(=O)N1CCN(c2ccc(OC)cc2)CC1`, the “activity, negative = inhibition” value was -17.2%.

Consider `CCOC(=O)c1c(C)nc2c(c1-c1ccccc1)C(=O)CC(C)(C)C2`, for which the AC50 is 14.1 µM (active).

Consider `COCCNc1ccnc(-c2cccc(NS(C)(=O)=O)c2)n1`, for which the AC50 was 2 µM (active).

Take `O=C(CCCn1c(=S)[nH]c2cc3c(cc2c1=O)OCO3)N1CCN(c2ncccn2)CC1`: the AC50 was 12.6 µM (active).

In the case of `N#Cc1ccc(C(c2nnnn2C2CCCC2)N2CCC(Cc3ccccc3)CC2)cc1` (stereo not given), the AC50 entry is “inactive”.

With `O=C(O)[C@H]1[C@H](C(=O)O)[C@H](C(=O)O)C[C@@H]1C(=O)O`, the activity, negative = inhibition was -9.47% [at 11.4 µM].

As for `CN1CCN(C(=O)C(C(=O)c2ccc(F)cc2)n2ccccc2=O)CC1` (stereo not given), the “activity, negative = inhibition” value is -0.425%.

On to `O=C(Nc1ccccc1)N1CC2(CCN(C(=O)c3cc(C(F)(F)F)cc(C(F)(F)F)c3)CC2)C1`, for which the “activity, negative = inhibition” value is -6.53%.

Regarding `Cc1c(C(=O)Nc2ccc(OCc3ccccc3)cc2)cccc1[N+](=O)[O-]`, the “activity, negative = inhibition” value is -26.7%.

Regarding `CO[C@H]1COC(=O)[C@@H](Cc2ccccc2)NC(=O)[C@@H](C)COC(=O)CCC[C@@H]1C`, the activity, negative = inhibition is -3.47% [at 11.4 µM].

On to `COCCn1c(=O)c(CCc2ccccc2)nc2cncnc21`, for which the AC50 is 10 µM (active).

As to `Cc1cc(C)c(O)c(Cc2cccc(Cc3cc(C)cc(C)c3O)c2O)c1`, the “activity, negative = inhibition” value is -14.7% [at 2.29 µM].

For `Cc1onc(-c2c(Cl)cccc2Cl)c1C(=O)N1CCc2ccccc2C1`, the “activity, negative = inhibition” value was -17.5%.

Consider `CN(C)C(=O)c1ccc(-c2nc(NCc3cccs3)c3ccccc3n2)cc1`, for which the AC50 is 12.6 µM (active).

Consider `O=C(CN1CCN(CC(=O)Nc2ccccc2Cl)CC1)Nc1ccc2c(c1)OCCO2`, for which the “activity, negative = inhibition” value is -49.9%.

On to `OC(COc1ccc(OCC(O)CN2CCCCCC2)cc1)CN1CCCCCC1` (stereo not given), for which the “activity, negative = inhibition” value was 4.84%.

For the compound `Cc1c(/C=N/NC(=O)c2ccc3c(c2)OCO3)cnn1C`, the AC50 was 14.1 µM (active).

As for `Cn1c(=O)c2nc(-c3ccccc3)oc2c2ccccc21`, the AC50 is 0.398 µM (active).

Take `CC(C)C(NC(=O)OCc1ccccc1)C(=O)O` (stereo not given): the AC50 entry is “inactive”.

Consider `O=C(O)c1cc(-c2ccncc2)nc2ccccc12`, for which the “activity, negative = inhibition” value was -9.92% [at 11.4 µM].

As for `Brc1ccc2ncnc(Nc3cccc4ccccc34)c2c1`, the AC50 is 1.58 µM (active).

With `Cc1ccccc1-c1nccc(NCc2cccnc2)n1`, the half-maximal activity concentration (AC50) is 0.2 µM (active).

In the case of `O=C1C2C3C=CC(C3)C2C(=O)N1c1ncn[nH]1` (stereo not given), the “activity, negative = inhibition” value was -12%.

Regarding `CC(C)NC(=O)N1CCC2(CC1)CCN(C(=O)c1cnccn1)CC2`, the “activity, negative = inhibition” value is 0.219%.

Turning to `CN(Cc1ccco1)c1ncnc2ccc(-c3cccc(C#N)c3)cc12`, the AC50 was 0.501 µM (active).

Regarding `CNC(=O)CCc1nc(-c2ccc(C(C)(C)C)cc2)no1`, the AC50 was 6.31 µM (active).

Turning to `CCOC(=O)C1=NOC(CNC(=O)C2=NOC(CNC(=O)c3c(-c4ccccc4Cl)noc3C)C2)C1` (stereo not given), the “activity, negative = inhibition” value is 2.92%.

Turning to `CN1Cc2c(C(=O)OC(C)(C)C)ncn2-c2ccsc2C1=O`, the AC50 is 15.8 µM (active).

On to `COc1ccc2c(Cl)cc(NC(=S)Nc3ccccc3)nc2c1`, for which the AC50 was 0.398 µM (active).

Regarding `C=CCCCCCCCCC(=O)Nc1c[nH]c(=O)[nH]c1=O`, the “activity, negative = inhibition” value was -29.9%.

As to `O=C(O)c1cc2ccccc2c(S(=O)(=O)O)c1O`, the activity, negative = inhibition is 6.64% [at 11.4 µM].

Consider `O=C(Nc1ncc(Cc2cccc(Cl)c2)s1)c1cccs1`, for which the AC50 was 1.58 µM (active).

For `CNC(=O)[C@@H]1O[C@@H](n2cnc3c(NCc4cccc(I)c4)ncnc32)[C@H](O)[C@@H]1O`, the “activity, negative = inhibition” value is -16.4%.

Consider `CCC(C)NCc1ccc(C(=O)OC)o1` (stereo not given), for which the “activity, negative = inhibition” value is -12.7%.

`CC(=O)N1CCc2cc(S(=O)(=O)CCC(=O)Nc3c(C)n(C)n(-c4ccccc4)c3=O)ccc21`: the “activity, negative = inhibition” value was -24.8%.

For `CC1CCN(c2ccccc2NC(=S)NC(=O)c2cccs2)CC1`, the concentration at half-maximal activity (AC50) was 7.08 µM (active).

Take `CC(=O)Nc1ccc(Sc2ncccc2C(=O)Nc2ccc(F)cc2)cn1`: the “activity, negative = inhibition” value is 4.19%.

As for `COc1cccc(-c2cc(C(F)(F)F)nc(N3CCCCC3)n2)c1`, the AC50 is 1 µM (active).

On to `CC(C)(C)NC(=O)NC(=O)CSc1nnc2ccccn12`, for which the AC50 result was “inactive”.

As for `COc1ccc(S(=O)(=O)N2CCC(N3CCCCC3)CC2)cc1`, the “activity, negative = inhibition” value is 8.73%.

For `OCCCNCc1ccccn1`, the “activity, negative = inhibition” value was -20% [at 2.29 µM].

On to `CCCn1cnc2c(SCC(=O)O)nc(N)nc21`, for which the activity, negative = inhibition was 1.5% [at 11.4 µM].

Turning to `COc1ccc(COC(=O)N/N=C2/C[C@@H](O)[C@@H](O)[C@@H]3[C@H]4C(=O)N(c5ccc(F)cc5F)C(=O)[C@@H]4CC[C@@H]23)cc1`, the activity, negative = inhibition is -3.56% [at 11.4 µM].

Take `CSc1nc2c(c(C(F)(F)F)n1)CC(C)CC2` (stereo not given): the AC50 is 25.1 µM (active).
